Measured values reported in PubChem BioAssay AID1508600 (Functional Genomics Laboratory (NCATS/FGL), 2020).
In all, about 53,000 sequences went through this assay and about 3,700 (7%) were called active. This is one part of a sample in which actives are shown more often than they occur. A number with no mark means an inactive call.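 Rule for the calls: active = gene knockdowns whose robust z-score for IL-1 alpha signal is at least 2 or at most -2, so actives lie on both sides; inactive = the rest.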

Assay: Components of the Cytosolic LPS Sensing Pathway: Gene Identification via Genome-wide siRNA Screen;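 note: robust z of the log signal after scaling to non-targeting control siRNA wells of the plate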
Conditions: RAW264.7 macrophages, IL-1a HTRF, actives lie on both sides, screened at 100 nM (by protocol), cells primed 5 h with Pam3CSK4 first
Outline: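 Cells (RAW264.7, 1×10^4 per well) were transfected with siRNA at 100 nM and cultured 48h at 37 degrees C. Pam3CSK4 was added for 5 hours; LipidA transfection followed for 24 hour. IL-1a was then measured by HTRF.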
GGUUAUACGCUUAGAUUUATT against Irx5 gave a z-score of 1.77. For GCGAGCUAAUGUCACAUUCTT against Il17ra, the z-score was 3.74 (active). CCGCGUGUAUAAGUUGGUGTT against Mrpl9 gave a z-score of 1.23. Sequence GGUCAUUCAAGAGAUACUATT against Dennd10 has a z-score of -0.65. Sequence GGAAGAAGACAUGCUCACUTT against Pcdhb8 has a z-score of 1.07. For GGCUGUAUGCUCAGACUGATT against Olfr147, the z-score was -1.25. In the case of GGAUGCUCACCUUCAAAUUTT against Il2, the z-score is reported as 2.33 (active). With GGCAAGGAUAUAAAUUCACTT against Mak the z-score was 2.47 (active). With GGACAAUGCUAAUGAGACCTT against Gcsam the z-score was -0.176. GAAAAGAAUUCCAGAAGAUTT against Sec61g showed a z-score of 1.19. With CCACCUUCCUAUGUUUGUATT against Ebf2 the z-score was 3.73 (active). Sequence GGUAUACCACUAUUCUCACTT against Olfr649 has a z-score of 0.705. Sequence GGGUGCUGAACAGUCACAATT against Rab12 has a z-score of 0.717. With GGUGAUGCUUCUUGGAGACTT against Rab37 the z-score was -0.59. For GGAGAACAUAAAAAUGGUGTT against Stk39, the z-score was -0.0786. CCAAUUUGACCCAUACUAUTT against Crtc2 showed a z-score of 1.61. In the case of GGCAAAUGUACUAAAAUGATT against Gpr34, the z-score is reported as 0.764. GGAAAAAUUGCUUCUGACCTT against Rad51b gave a z-score of -1.17. Sequence GGAAGUAACCACAUCCUAUTT against Epn2 has a z-score of -0.628. GCAGCAUGGCAAAACCACATT against Zbtb12 gave a z-score of -0.265. Work on GGAGCUCUAAAAUUGACUUTT against Zfp92 yielded a z-score of 1.17. Sequence CCAUAUAUGAUAGGAAACUTT against Pon2 has a z-score of -0.288. Sequence GCAACAAAUCAGAUUUGACTT against Dhdh has a z-score of 0.246. For GGUGGUCCAGACCAAGUACTT against Pfdn5, the z-score was -1.02. With GCCAAGUGGUGACAUCAACTT against Ralgds the z-score was 2.7 (active). In the case of GGAAAUAUGAUAGAAUGCCTT against Pramel32, the z-score is reported as 0.17. For GGAGCUAACUGUCAAUGGATT against Usp17la, the z-score was 2.8 (active). Work on CCAACUCGUGAUUCUAGACTT against Tmed10 yielded a z-score of 1.27. GGUUCUGAAAUGCAUGGAGTT against Rnf6 gave a z-score of 1.76. GGAAAAAUGGGAGUUUGAATT against Ccdc83 gave a z-score of -0.291. Sequence GCGUAUUACAGACAGUGACTT against Izumo1 has a z-score of 0.023. “GGUUUUGUAGGAGUCUCUCTT against Vmn1r54” showed a z-score of 0.247. In the case of GCUCUAACGUAUGAUGCCATT against Nde1, the z-score is reported as 0.206. Sequence GGAACAACCACGGAACCCATT against Il1r2 has a z-score of 0.335. For GGUCUAUCUGAAGAACAGUTT against Xpo5, the z-score was 1.02. In the case of GGACUUGCCUUGAUCGCUATT against Mars2, the z-score is reported as 0.853. For GGCACACUUGAGAAGACACTT against Cul5, the z-score was -0.601. Work on “GGACUUUGUGAUCUUUCCATT against Pias2” yielded a z-score of -0.57. Work on GCAACACCAGAGUAUGUUATT against Cldn34b3 yielded a z-score of 0.794. For GGCUGACAGUAACAAGUGGTT against Fignl1, the z-score was 3.72 (active). For GGCGAGAAGGAAAUGUACATT against Arpc3, the z-score was 2.62 (active). GCUAACCAGUGAUCCUACATT against Olfr846 showed a z-score of 0.471. With GCAGUAACCUUCUAACAAATT against Foxn2 the z-score was -0.367. For GCUAGAUCUUUCAUCCAACTT against Lrtm1, the z-score was 1.2. For GGACUAUUUCCUUUGUGGGTT against Olfr31, the z-score was -1.59. With GCAUCCACCUCAACGAUAUTT against Dlg3 the z-score was -1.33. Sequence GCAGACAACUAGACAUACATT against Selenok has a z-score of -0.42. GAACACCCUGCCGACCAAATT against Tmsb10 gave a z-score of -0.242. For GGCAAAACAUGCUUGGACCTT against Zfp687, the z-score was 2.31 (active). GCUCAAAGUUUGAACUGGCTT against Atxn2l gave a z-score of 0.153. In the case of GACAUACCAGCCGUAUAACTT against Erh, the z-score is reported as -2.39 (active). With GGACCGCCUUCAACAACAATT against Tpgs1 the z-score was 2.68 (active). CGCAGCAGGAAUCAGGAAUTT against Tsr1 gave a z-score of 0.222. With GGGAACUUCCUUGAGAAGATT against Mgat4d the z-score was 0.654. With GGUAAAGCAGUACCUUUCUTT against Mitf the z-score was 2.53 (active). In the case of GCAAUUCAGCUUAUAAGCATT against Mterf2, the z-score is reported as -2.79 (active). Work on GCUCCUUAGAGAGAGUAUUTT against Sod3 yielded a z-score of -0.399. For GGUUCUCUAACAGAACUUUTT against Zc3h6, the z-score was 0.768. For CGAAACCUCUAAGAAGAUATT against Pole, the z-score was -0.264. With GGCACAGACGGAUCAACAGTT against Clcn3 the z-score was -0.725. Sequence GCAAUGUUAUUUUCACCAGTT against Slc3a1 has a z-score of 0.61. For GCACCAUUUUGAUCGUCAUTT against Olfr519, the z-score was 0.341. Sequence GCUGGACCUUCAUGUAAUATT against Pcsk1 has a z-score of -0.234. Sequence GGAGUUUCGCAUGAGCCUGTT against Shroom1 has a z-score of -0.0803. GGCUCCUCAUUACCUCUACTT against Rrp7a gave a z-score of 0.233. For CGCAGUGAUUAUGACCUCCTT against Thegl, the z-score was -2.34 (active). AGGUCAAUAAAGAGUGUGATT against Fam25c gave a z-score of -1.66. GGACUGUUUGGAUUGCAUATT against Dock7 showed a z-score of 0.891. In the case of GGGCUAUAUAUAUUUCCACTT against Asns, the z-score is reported as 2.75 (active). GGAUUUCGAGAUAACUAUGTT against Tbr1 gave a z-score of -0.0186. For GCCUUUCAUGGAUUAACCUTT against Gsdmc, the z-score was -2.03 (active). For GCCUAACCAACAAUUCUACTT against Oas1b, the z-score was 1.61. For GGAAAUCCAACUUCUUUCATT against Ebf2, the z-score was 2.7 (active). GCGGCUAAUUCGUUCUUUCTT against Atp8a1 showed a z-score of 0.708. Work on CCAAAAUAAGUGUGGUCAATT against Vstm2l yielded a z-score of -0.623. For GGUGCCAUUGAUUCUGUAGTT against Smim10l2a, the z-score was -0.807. For GGAGGCAUUCGCAUAGACGTT against Tra2a, the z-score was 1.68. For GGAAAAUGUGAAACAGCUATT against Dhx40, the z-score was -0.873. In the case of GCACAACUCAGAAGUAAUUTT against Ghr, the z-score is reported as 0.271. CCGCCAUAGGCUCCUUCAATT against Acat3 showed a z-score of 0.915. Work on CGCUAAUCUUCGAAAACCUTT against Abcc12 yielded a z-score of -0.998. Sequence GGAGUUGCAUCACUUGCUCTT against BC016579 has a z-score of 0.441. CCCUCAGAUCUUUCAGUCUTT against Btbd16 showed a z-score of -1.01. Sequence “CCAAGUUCAUUCUUUUUGCTT against Cobll1” has a z-score of 1.2. In the case of GCAUGUAGUUCAUCAGUACTT against Tubgcp5, the z-score is reported as 0.874. For GGUUAUGGUUUUGUUGACUTT against Rbms1, the z-score was -0.606. Sequence GGCUAACUUUAGUGAGGUATT against 3110070M22Rik has a z-score of 0.233. GCGUAUUACACCCUUGGAATT against Terf1 gave a z-score of -0.462. With GGAUUGGAUAUUGAGAAGGTT against Rexo2 the z-score was -1.72. Sequence “CGGACACAUGAUUGUCUUCTT against Npas1” has a z-score of 1.25. In the case of GCUCUGAUGUCAACCUUCCTT against Fam174c, the z-score is reported as -2.23 (active). For CGUGGUCAGCGAGAGAGAATT against Sohlh1, the z-score was 1.19. In the case of GGAUAUGGAAGAAGUUGUGTT against Olfr1089, the z-score is reported as -2.2 (active). Sequence GCACCAAUUCCCUAACUGGTT against Fam102a has a z-score of 0.244. For GGAGAAGGAACUGUGUGAGTT against Nfkbil1, the z-score was -2.26 (active). With GGUUCAGUUUGCCAAAGACTT against Elfn1 the z-score was 1.45. For GGAUUAAAUCCGAAAAGCUTT against Tmem51, the z-score was -2.36 (active). Sequence GGAGCUCUCGAAGGAUUGUTT against Eda2r has a z-score of -0.768. For GGAGUUUUUAUUCAAGGAATT against Slc35b3, the z-score was -1.07. Work on “GGUUACAUGGAUUGAAGCUTT against Scrn3” yielded a z-score of 0.183. In the case of GGCUGCCUAUCCCUAAACUTT against Cpt2, the z-score is reported as -0.625. GGAAGUCCUUGCAUUCCUCTT against Dlec1 gave a z-score of 0.816. With GGUGGACAACCAGUUCUACTT against Mapk10 the z-score was 1.27. GGGAUAUGUGACUAUGUUATT against Slc5a7 showed a z-score of -0.138. For GCGUGAGCUAAUGUUCACATT against Agpat2, the z-score was -0.255. GCCACCAAGUACUUUGGUUTT against Vmn1r76 gave a z-score of 1.34. “GGCGAGUUCCAGAUUCUUCTT against Car3” gave a z-score of 1.69.
